69 sequences from PubChem BioAssay AID1347426 (Functional Genomics Laboratory (NCATS/FGL), 2020) can be followed below.

The whole screen tested about 31,000 sequences, of which about 1,400 (4.5%) were called active. This excerpt belongs to a sample that is enriched for actives. Values without a mark were called inactive.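 How the source made its calls: active means median seed-adjusted z-score above 1 or below -1; inactive means the rest.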

The assay in a line: Novel Modifiers of Survival Motor Neuron (SMN) Protein: Gene Identification via Genome-wide siRNA Screen.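 Further: luminescence tracks full-length SMN protein made from the SMN2 reporter.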 The conditions noted are these: HEK293T SMN2-luciferase reporter, siRNA knockdown, 72 h; actives lie on both sides. Summed up:
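Luciferase signal, proportional to full-length SMN made from an SMN2 cDNA reporter in stable HEK293T cells, was read 72 h after siRNA reverse transfection. Values were expressed as MAD scores after non-targeting-control normalization and log10 conversion; seed analysis flagged off-targets.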
As for GUCUCUGACGGGUCCAUUATT against BMP1, the median seed-adjusted z-score is -0.298.
Take GGUGGAAGUGGUCAACGUATT against DUSP21: the median seed-adjusted z-score is -0.0724.
As for CCACAGAGAUAAGCAGUCATT against IL15RA, the median seed-adjusted z-score was -0.0113.
On to GCAGAGCGGGUUAAAAUGATT against DNAJC2, for which the median seed-adjusted z-score is -0.0357.
With CCUACGUUUUUAUUAUCUUTT against SLC2A14, the median seed-adjusted z-score is -1.09 (active).
Consider GAAUGAAUUCUCUACUCUATT against ERBB3, for which the median seed-adjusted z-score was -0.561.
The value for GAGUGGACUGGGCAAAUCATT against 3-Sep was 0.0683.
On to AGCAGGAUAUGAUCCGGAATT against SEC14L4, for which the median seed-adjusted z-score was -0.714.
The value for CGCUCAUGGACUUCGCCUATT against ZBTB7A was -0.344; that for GGGAAAAGCUUGACGAUUATT against RNF139 was 0.175.
Under GGAAGAAGGUUCUCAAACATT against RETSAT stands -1.7 (active).
As for CAACCAAGGUCAGUCUUAUTT against TFCP2L1, the median seed-adjusted z-score was -0.246.
Consider GGAGGAAUCUUGGUCCUUATT against SLC11A2, for which the median seed-adjusted z-score is -0.157.
Under GAAAUUUCUUAGGAACUCATT against ADH1B stands 0.325; under GAGUUCUACUUGUCCAAUUTT against ZDHHC20, -0.936.
CCAAGAACCCGGAGAAGUATT against EXOC7: the median seed-adjusted z-score was -0.231.
As to GCAAUGCACUGACGGAUAUTT against EFEMP1, the median seed-adjusted z-score is 0.0157.
On to CUACGGCUACGUCUACAUCTT against GPR25, for which the median seed-adjusted z-score is 0.377.
As to CAACAGGUAUAACUACAUATT against CNDP2, the median seed-adjusted z-score was 0.43.
Take GGCUUUUAGAGUACGACAATT against ZFP30: the median seed-adjusted z-score is 0.211.
Turning to CCAACAAGCUGUCUCCCUATT against CENPB, the median seed-adjusted z-score is 0.292.
As to GAAGCAAUCUGGGAAGAGATT against MOCS3, the median seed-adjusted z-score is -0.496.
Turning to CUGUGAGAAUUGUUGCUCUTT against TRIP6, the median seed-adjusted z-score was 1.03 (active).
The value for UCCCGUUCCGUACGACUUATT against DHRS7C was -0.398; that for GGAUAUGAGUUACAUGACATT against GALNT5 was -0.279; that for AGGAGAUCGUCGACCUGGUTT against TUBA3C was -0.0806.
AGCCCAAGGUGGAACAAUCTT against CREM: the median seed-adjusted z-score is -2.37 (active).
Regarding GCUUUGAGAUUUUCGAGGATT against MYO1B, the median seed-adjusted z-score is 0.903.
As to CCUCAGAGCUCAAUCAUCUTT against CD5, the median seed-adjusted z-score was 0.0416.
Under CCAGCUUAGUUCAAUAUGATT against GABRA4 stands 0.549; under UCAUCUACCUGAUGCGUAUTT against TAF6, -1.36 (active).
Consider GGCUUAACCUGGUGAUAAATT against GLUD1, for which the median seed-adjusted z-score is 0.156.
With GCAUUGCCGAGAUCCAUGATT against PIK3R2, the median seed-adjusted z-score is 0.421.
Under ACAAGGACUAUUACAGAUATT against PLA2G2D stands 0.361; under GAACGAGUCCUUUACUACATT against GFM1, -0.0641; under CAUGAUAUCUGGACCCAAATT against SSX3, 0.
With UCAACAUCGUCUACCAGGATT against SCNN1D, the median seed-adjusted z-score was -1.8 (active).
For CAUUCUCAGUCAUCAUAGATT against ATP8A2, the median seed-adjusted z-score is 0.
As for CCACAAGCUGCAUAAGAGATT against SPTBN4, the median seed-adjusted z-score is -0.0625.
With GGCUGCACAUAUACCUUAATT against RRN3, the median seed-adjusted z-score is 0.0382.
The value for CCACGUAACUAUCAUAAGATT against TLL1 was 0.396; that for CCACUGUCCUGUUUGAGAUTT against FKBP6 was -1.12 (active); that for GAAAUCGACUCUCACCAAATT against IL18RAP was -0.681.
The value for GUGACCUUGUCAUUCCGUATT against RGS5 was 0; that for CCGGGAAAGUAGAAUUACATT against IGF2BP1 was -0.993; that for CCAAGCAAAUAGUAGAAGATT against CYLC1 was 0.177.
For GGGAGGGCAUCAACAAGAATT against RGS19, the median seed-adjusted z-score is 0.295.
As to GCUUUUAUCCUAGACAUCATT against PAQR8, the median seed-adjusted z-score is 0.
The value for GCCUUUAUGUCAUCCUCAATT against ZNF626 was 0.185; that for GCCUACUGGUCAUUGAUCATT against GNMT was 0.0261; that for CUAUAGGAAUGUUGAAUAATT against WDR33 was 3.27 (active).
Consider AGUUUCAUUUCAAUAAGUATT against HOXD1, for which the median seed-adjusted z-score is 0.144.
As for GCUUGUUCCUUCAAUUAAATT against ZNF41, the median seed-adjusted z-score is 0.342.
As to AGUUAUUGCUACUUCAGAATT against CX3CR1, the median seed-adjusted z-score was -0.292.
In the case of GGUUAACCCAGAACGUAAATT against TCP1, the median seed-adjusted z-score is -1.02 (active).
As to GGUAGAAUCUAGGUAUGCATT against RAD51, the median seed-adjusted z-score is 0.594.
Under CUCUGUGAAUUUGAAAUCATT against SNED1 stands 0.148; under GAGUAUUCUGAGUACAUGATT against ZFP42, -0.537.
Take CGGAGAACAUUGUUGUUCUTT against TMTC2: the median seed-adjusted z-score was 0.0277.
For “GCCUGAUUCUGAGUGAUGATT against SPTLC2”, the median seed-adjusted z-score is 0.
For GAGCGACUUUGAUCACCAUTT against PANK2, the median seed-adjusted z-score is 0.121.
Turning to GUUUCGAGAUUGUUGCUAUTT against CCNL1, the median seed-adjusted z-score is -1.26 (active).
For ACUCCAUCCUGAACCCUCATT against USP49, the median seed-adjusted z-score is 0.549.
On to CACUGUUUAUGUAUAUGGATT against RHOT1, for which the median seed-adjusted z-score was -0.189.
For GCAAAUUGAUGAACCGGUUTT against CEP135, the median seed-adjusted z-score was -0.2.
As for CCAGGUGUAUUCAAUGGAATT against FMO3, the median seed-adjusted z-score is -0.0769.
For CGAGCUACAGGAACAUCUUTT against LSS, the median seed-adjusted z-score is -0.302.
Under CCUCCUCGAUGCCUACAAATT against DIO2 stands -0.549.
With GGAAAGCUCUUCGUCUGGATT against IFIT5, the median seed-adjusted z-score is 0.
